Our source for the growth values is PubChem BioAssay (NCI).

Molecules are shown by their SMILES. The panel holds about 83,000 compounds, 20% with a hit somewhere; the sample as a whole holds those more often.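 Cell lines were cultured in 96-well plates, exposed to a single compound concentration, and assessed for percent growth 48 hours later.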 A number with no mark means an inactive call. The source made the active and inactive calls. Rule for the calls: active = growth percent below 10; inactive = the rest.

Among the test systems are SK-MEL-2 melanoma; EKVX NSCLC; SN12C renal; UO-31 renal; TK-10 renal; ACHN renal; CAKI-1 renal; A498 renal; CCRF-CEM leukemia; MOLT-4 leukemia; SR leukemia; RPMI-8226 leukemia; OVCAR-8 ovarian; OVCAR-5 ovarian; OVCAR-4 ovarian; SK-OV-3 ovarian; IGROV1 ovarian; OVCAR-3 ovarian; HS 578T breast; NCI/ADR-RES ovarian.
Assay in all cases: NCI-60 one-dose screen, 48 h (100 = growth as untreated, 0 = no growth, -100 = all killed)
Conditions in all cases: 10 µM unless noted

Take `CCOC(=O)n1cc(-c2nonc2-c2cn(C)c3ncccc23)c2cc(F)ccc21`: the growth in the assay with SK-MEL-2 melanoma is 92.8%; in the assay on EKVX NSCLC, 67.3%; in the assay on SN12C renal it was 79.8%; with UO-31 renal, 57.5%; with TK-10 renal, 80.8%; with ACHN renal, 74.9%. Also, the growth was 54.8% in the assay on CAKI-1 renal; 94.8% with A498 renal; 85% with CCRF-CEM leukemia; 66.7% in the assay on MOLT-4 leukemia; 84% in the assay with SR leukemia; 58.3% in the assay with RPMI-8226 leukemia. Besides, the growth in the assay on OVCAR-8 ovarian was 84.5%; in the assay with OVCAR-5 ovarian, 87.7%; with OVCAR-4 ovarian, 55.3%; with SK-OV-3 ovarian it was 85.8%; in the assay on IGROV1 ovarian it was 56.3%; in the assay on OVCAR-3 ovarian, 77.6%. Moreover, the growth in the assay with HS 578T breast was 79.4%; with NCI/ADR-RES ovarian, 74%.
Take `Cc1cc(C)nc(SC2=C(Nc3cccc(Cl)c3)C(=O)N(Cc3ccccc3)C2=O)n1`: the growth with SK-MEL-2 melanoma was 75.9% [30 µM]; in the assay with EKVX NSCLC, 56% [30 µM]; in the assay on SN12C renal it was 71.9% [30 µM]; with UO-31 renal, 34% [30 µM]; in the assay with TK-10 renal, 97.2% [30 µM]; in the assay on ACHN renal, 68.2% [30 µM]. The growth with CAKI-1 renal was 66% [30 µM]; in the assay with A498 renal it was 67.2% [30 µM]; in the assay with CCRF-CEM leukemia, 26.2% [30 µM]; in the assay with MOLT-4 leukemia, 7.17% [30 µM] (active); in the assay on SR leukemia it was 28.8% [30 µM]; in the assay on RPMI-8226 leukemia it was 23.3% [30 µM]. For the same molecule, the growth is 52.5% [30 µM] in the assay with OVCAR-8 ovarian; 107% [30 µM] with OVCAR-5 ovarian; 61.9% [30 µM] in the assay with OVCAR-4 ovarian; 113% [30 µM] in the assay with SK-OV-3 ovarian; 43.3% [30 µM] in the assay on IGROV1 ovarian; 68.6% [30 µM] in the assay with OVCAR-3 ovarian. For the same molecule, the values for the growth in the assay on HS 578T breast and in the assay with NCI/ADR-RES ovarian were 97.8% [30 µM] and 55.5% [30 µM], respectively.
For the molecule `Cn1c(=O)[nH]c(=O)c2nc(CCC(=O)NCCC(=O)O)c(=O)[nH]c21`, the growth in the assay with SK-MEL-2 melanoma was 106%; with EKVX NSCLC it was 106%; in the assay with SN12C renal, 99.5%; in the assay on UO-31 renal it was 86.6%; in the assay on TK-10 renal it was 106%; in the assay with ACHN renal it was 101%. The growth with CAKI-1 renal is 93.5%; in the assay with A498 renal, 114%; in the assay with CCRF-CEM leukemia it was 109%; in the assay with MOLT-4 leukemia it was 106%; in the assay with SR leukemia, 113%; in the assay on RPMI-8226 leukemia, 111%. For the same molecule, the growth with OVCAR-8 ovarian was 101%; with OVCAR-5 ovarian it was 106%; in the assay with OVCAR-4 ovarian, 106%; in the assay with SK-OV-3 ovarian it was 101%; in the assay with IGROV1 ovarian, 98.6%; with OVCAR-3 ovarian, 113%. Moreover, the figures for the growth with HS 578T breast and with NCI/ADR-RES ovarian were 89.8% and 105%, respectively.
Turning to `CCCCN1CCCn2c1nc1c2c(=O)n(CCC)c(=O)n1CCC`, the growth with SK-MEL-2 melanoma is 90.1%; with EKVX NSCLC, 97.2%; with SN12C renal, 93.2%; with UO-31 renal, 76.8%; in the assay on TK-10 renal, 97.1%; with ACHN renal it was 88.4%. The growth in the assay on CAKI-1 renal is 89.1%; in the assay on A498 renal it was 80.2%; with CCRF-CEM leukemia it was 104%; with MOLT-4 leukemia, 103%; in the assay with SR leukemia, 67.1%; in the assay on RPMI-8226 leukemia, 110%. Also, the growth was 102% with OVCAR-8 ovarian; 105% with OVCAR-5 ovarian; 101% in the assay with OVCAR-4 ovarian; 101% in the assay with SK-OV-3 ovarian; 110% in the assay with IGROV1 ovarian; 94.8% with OVCAR-3 ovarian. For the same molecule, the growth in the assay on HS 578T breast is 96.4%; with NCI/ADR-RES ovarian, 99.8%.
`C#Cc1cccc(NC(=O)c2ccccc2NC(=O)C=C)c1`: the growth is 104% [8.25 µM] with SK-MEL-2 melanoma; 109% [8.25 µM] in the assay with EKVX NSCLC; 94% [8.25 µM] with SN12C renal; 85.6% [8.25 µM] in the assay on UO-31 renal; 81.1% [8.25 µM] in the assay on TK-10 renal; 105% [8.25 µM] with ACHN renal. Further, the growth in the assay with CAKI-1 renal is 97.3% [8.25 µM]; with A498 renal, 96.8% [8.25 µM]; in the assay with CCRF-CEM leukemia, 106% [8.25 µM]; with MOLT-4 leukemia, 102% [8.25 µM]; in the assay with SR leukemia it was 101% [8.25 µM]; in the assay on RPMI-8226 leukemia it was 66.9% [8.25 µM]. Besides, the growth was 91.4% [8.25 µM] in the assay on OVCAR-8 ovarian; 113% [8.25 µM] in the assay on OVCAR-5 ovarian; 100% [8.25 µM] in the assay on OVCAR-4 ovarian; 99.2% [8.25 µM] in the assay with SK-OV-3 ovarian; 101% [8.25 µM] in the assay with IGROV1 ovarian; 104% [8.25 µM] in the assay with OVCAR-3 ovarian. The values for the growth with HS 578T breast and in the assay on NCI/ADR-RES ovarian were 89.9% [8.25 µM] and 103% [8.25 µM], respectively.
Consider `COc1ccc(NC2=C(Sc3nc(C)cc(C)n3)C(=O)N(Cc3ccccc3)C2=O)cc1Cl`, for which the growth with SK-MEL-2 melanoma was 96.5% [30 µM]; in the assay on EKVX NSCLC it was 84.5% [30 µM]; in the assay with SN12C renal, 91.8% [30 µM]; in the assay with UO-31 renal, 84.2% [30 µM]; in the assay with TK-10 renal, 111% [30 µM]; in the assay on ACHN renal, 103% [30 µM]. For the same molecule, the growth is 95.7% [30 µM] in the assay on CAKI-1 renal; 80.4% [30 µM] with A498 renal; 54.6% [30 µM] in the assay with CCRF-CEM leukemia; 45% [30 µM] in the assay on MOLT-4 leukemia; 63.4% [30 µM] with SR leukemia; 39.3% [30 µM] in the assay with RPMI-8226 leukemia. Also, the growth was 29.3% [30 µM] in the assay on OVCAR-8 ovarian; 124% [30 µM] in the assay with OVCAR-5 ovarian; 78.6% [30 µM] with OVCAR-4 ovarian; 117% [30 µM] with SK-OV-3 ovarian; 113% [30 µM] with IGROV1 ovarian; 92% [30 µM] in the assay with OVCAR-3 ovarian. Moreover, the growth was -21.7% [30 µM] (active) in the assay with HS 578T breast and 63.5% [30 µM] in the assay on NCI/ADR-RES ovarian.
Regarding `CN(C)S(=O)(=O)c1cccc(-c2nc3sc4c(c3c(=O)[nH]2)CCCC4)c1`, the growth in the assay on SK-MEL-2 melanoma was 36.9%; in the assay on EKVX NSCLC, 56.1%; in the assay with SN12C renal it was 28.3%; with UO-31 renal, 29.6%; in the assay on TK-10 renal it was -20.5% (active); in the assay with ACHN renal, 96.5%. For the same molecule, the growth with CAKI-1 renal is 65.5%; with A498 renal, -29.8% (active); with CCRF-CEM leukemia it was 35.5%; in the assay with MOLT-4 leukemia, 56.9%; in the assay on SR leukemia it was -48.6% (active); in the assay on RPMI-8226 leukemia it was 23.9%. In addition, the growth with OVCAR-8 ovarian is 13.4%; with OVCAR-5 ovarian, 23.3%; with OVCAR-4 ovarian, -56.4% (active); in the assay with SK-OV-3 ovarian it was 7.06% (active); in the assay on IGROV1 ovarian it was 32.1%; with OVCAR-3 ovarian it was 19.5%. In addition, the growth with HS 578T breast was -4.53% (active); in the assay on NCI/ADR-RES ovarian, 29.5%.
